Measured potencies and affinities stand elsewhere.

The nature of this test: A High Throughput Confirmatory Assay used to Identify Novel Compounds that Inhibit Mycobacterium Tuberculosis in the absence of Glycerol using Purified and Synthesized Compounds (5). In kind it is functional.
For orientation: IC90 means the concentration at which the effect reaches the 90% level. `CNC(=O)CSc1nc2ccccc2c(=O)[nH]1`: the IC90 is > 100 µM (active). The same measure for `CCCc1cc(C(N)=S)ccn1`: > 100 µM (active); for `Cc1[nH]c2ccccc2c1C(=O)COC(=O)c1ccc([N+](=O)[O-])s1`: > 68.8 µM (active). The same measure for `Cc1cc(Br)ccc1NC(=O)c1cnc(N2CCN(c3ccccn3)CC2)c2ccccc12`: > 100 µM (active).
